Assay outcomes: PubChem BioAssay, National Center for Advancing Translational Sciences (NCATS)
This is a sample that favours compounds with a hit; in the whole collection about 2% have one here.
FUS suppressor = FUS proteinopathy suppression in yeast. S. cerevisiae FUS-expressing, growth rescue, OD600, 24 h. Potency, µM (highest dose often 76.6 µM), actives largely listed as activators. AID 1347120. 390,000 compounds, 0.24% hits; further: nearly all actives have a fitted effect of over 55% in size
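Steps: raffinose overnight preculture; dilution to OD 0.005 in 2% galactose minimal medium; compound addition (concentration series); 24hr at 30C, 99% humidity; absorbance read at 600 nm.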
Abeta yeast res = compounds reversing amyloid beta toxicity in yeast; yeast expressing A-beta42, growth rescue, OD600, 48 h; response scale: 0% DMSO, 100% iron-clioquinol control; Potency, µM (titrated, usually from 46.1 µM), actives largely listed as activators; 410,000 compounds, 0.063% hits; AID 1347071; further: nearly all actives have a fitted effect of over 55% in size
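Growth rescue measured by 600 nm absorbance after 48 h yeast culture at 30 C with compound. Values normalized between DMSO and an equimolar ferric chloride plus clioquinol control.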
GRP78 ERSR act = induces the endoplasmic reticulum stress response in human glioma cells; Potency, µM, usual class: activators; AID 602332; 420,000 compounds, 0.02% hits; U87-MG GRP78 promoter luciferase reporter, 16 h; further: series mostly up to about 76 µM; nearly all actives have a fitted effect of over 35% in size
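Stably transfected U87-MG glioma cells carrying a GRP78-based luciferase sensor; 16 h compound incubation. Luminescence end-point read 10 min after Bright-Glo addition at room temperature.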
TDP-43 yeast inh = rescues yeast growth from TDP-43 toxicity. TDP-43 expressing yeast growth rescue, BacTiter-Glo, 24 h. Potency, µM (series often up to 46.1 µM), most hits filed as activators. 410,000 compounds, 1.8% hits; further: nearly all actives have a fitted effect of over 50% in size
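Growth rescue of TDP-43-toxic yeast measured as ATP luminescence (BacTiter-Glo). Cells grown to mid-log in raffinose, induced in galactose at OD600=0.02, exposed to compound 24 hr at 30 deg C.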
aSyn rescue = alpha-synuclein toxicity inhibition in yeast | Yeast expressing alpha-synuclein, growth rescue, BacTiter-Glo, 24 h | Potency, µM (highest dose often 46.1 µM), usual class: activators | 370,000 compounds, 0.14% hits | AID 652106; further: nearly all actives have a fitted effect of over 65% in size
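Screening used galactose-induced yeast with toxic alpha-synuclein levels, exposed to compound for 24 hr at 30 deg C. Cell growth, read with BacTiter-Glo luminescence, gave the measured signal.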
MBNL1 CUG block = blocks human MBNL1 binding to CUG repeat RNA; Potency, µM (doses to about 57.5 µM), most hits filed as inhibitors; TR-FRET MBNL1-His/biotin-(CUG)12 binding, 665/545 ratio; 280,000 compounds, 0.036% hits; Q9NR56; active means well fitted inhibition curve with a large enough effect in the signal ratio, with a control signal flat, not every such curve was filed as active; inconclusive means small, poorly fitted or top-dose-only effect, or effect the other way, or a change in a side signal; inactive means no such curve, though single readings can be large or run the other way; the % refers to the signal ratio
Target sequence (Q9NR56 whole entry, looked up): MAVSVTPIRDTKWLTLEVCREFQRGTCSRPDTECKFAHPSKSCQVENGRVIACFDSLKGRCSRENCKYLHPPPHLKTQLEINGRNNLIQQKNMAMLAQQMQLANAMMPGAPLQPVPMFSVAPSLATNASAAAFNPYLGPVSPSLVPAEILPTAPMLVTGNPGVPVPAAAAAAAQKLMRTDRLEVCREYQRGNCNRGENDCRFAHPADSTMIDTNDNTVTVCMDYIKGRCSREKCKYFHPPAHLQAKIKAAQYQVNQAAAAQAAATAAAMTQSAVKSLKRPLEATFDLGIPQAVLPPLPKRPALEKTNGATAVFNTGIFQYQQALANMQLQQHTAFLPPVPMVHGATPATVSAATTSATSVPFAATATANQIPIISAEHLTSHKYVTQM
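Compounds (final 92 nM to 58 uM) are added to His-tagged MBNL1 and biotin-(CUG)12, then terbium anti-His antibody and streptavidin-XL665 (5 nM final). After 60 min at room temperature, the 665/545 nm ratio is read.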
Hits are given with their value; 0 = inactive; ? = inconclusive; - = not tested or not shown; ! = repeats disagree; [ ] = another dose, or the depositor's remark. Unless noted, the call rests on the fitted dose curve; in most records, active means well fitted curve in the direction sought with a large enough effect; inconclusive means small, poorly fitted or top-dose-only effect, or another doubt; inactive means no such curve, though single readings can be large; an effect the other way counts as inactive or inconclusive.

SMILES	FUS suppressor	Abeta yeast res	GRP78 ERSR act	TDP-43 yeast inh	aSyn rescue	MBNL1 CUG block
COc1ccc(C(=O)c2sc(Nc3ccccc3)nc2N)cc1	0	0	0	0	0	0
COc1cccc(-c2sc3ccc(OC)cc3c2-c2ccc(OCCN3CCOCC3)cc2)c1	?	0	0	35µM	0	-
CCn1cc(C(=O)OCC(=O)OC2CC(C)CCC2C(C)C)c(=O)c2ccc(C)nc21 (configuration not stated)	?	0	0	22µM	0	0
CCOC(=O)CC[C@@H]1CC[C@]2(CCCN(Cc3ccc(Cl)cc3)C2)O1	0	-	-	-	-	-
CSc1ccccc1NC(=O)CCn1c(=O)sc2ccccc21	0	0	0	16µM	0	0
C[C@@H]1CCCCO[C@@H](CN(C)S(=O)(=O)c2ccccc2)[C@@H](C)CN([C@H](C)CO)C(=O)c2cc(NS(=O)(=O)c3ccc(F)cc3)ccc2O1	14.1µM	0	0	0	0	-
O=C(NC1CCCc2ccccc21)c1cccc(S(=O)(=O)N2CCN(c3ccccc3)CC2)c1 (configuration not stated)	0	0	0	0	0	0
Cc1nc2ccccc2cc1OCc1ccccc1	0	0	0	17.8µM	0	0
CC(C)(C)n1ncc2c(=O)n(Cc3ccc(C#N)cc3F)cnc21	-	-	0	-	-	-
Cc1ccsc1C(=O)Nc1n[nH]c(C(F)(F)F)n1	0	0	0	35µM	0	0
CO[C@H]1/C=C/O[C@@]2(C)Oc3c(C)c(O)c4c(O)c(c(C=NN5CCN(C)CC5)c(O)c4c3C2=O)NC(=O)/C(C)=C\C=C\[C@H](C)[C@H](O)[C@@H](C)[C@@H](O)[C@@H](C)[C@H](OC(C)=O)[C@@H]1C	?	0	0	?	0	-
COc1cccc(-c2cc(C(=O)N3CCCc4ccccc43)no2)c1	0	0	0	0	0	0
Cn1c(=S)[nH]c2ccccc21	0	0	0	0	0	0
CCn1c(SCC(=O)Nc2nc(C)c(C)s2)nnc1-c1ccco1	0	0	0	0	0	0
O=C(Nc1ccccn1)c1cccc(S(=O)(=O)N2CCCCC2)c1	0	0	0	0	0	0
CN1CCC2(CC1)N=C(c1ccc(F)cc1)C(=S)N2C(=O)c1ccc(C(C)(C)C)cc1	0	0	0	20µM	0	0
CC(=O)NC(c1ccc(Cl)cc1Cl)c1ccc2cccnc2c1O (configuration not stated)	0	?	0	32µM	?	0
CCc1ccc(NC(=O)c2cc(C(C)=O)n3ccccc23)cc1	0	0	0	11µM	-	-
COc1ccc(-c2cc(C(=O)N3CCCc4ccccc43)no2)cc1	-	0	0	10µM	0	0
COc1ccc(/C=C/C(=O)c2c(O)c(OC)c3occc3c2OC)cc1OC	-	-	-	-	0	-
C=C1C[C@@H]2[C@H]3CCC4=CC(=O)C=C[C@]4(C)[C@@]3(F)[C@@H](O)C[C@]2(C)[C@]1(O)C(=O)COC(C)=O	-	-	0	-	-	-
CCSc1ncc(Cl)c(C(=O)N2CCN(c3ccc(OC)cc3)CC2)n1	0	0	0	0	-	-
O=C(Nc1ccc([N+](=O)[O-])cc1)C1COc2ccccc2O1 (configuration not stated)	0	8.9µM	0	?	0	?
COC(=O)C/C=C/[C@@H](C)[C@H](NC(=O)OCC(Cl)(Cl)Cl)c1ccc(-c2ccccc2)cc1	0	-	-	-	-	-
COc1ccc(CCNc2nc(-c3ccncc3)cs2)cc1OC	0	0	0	0	0	0
SMILES	FUS suppressor	Abeta yeast res	GRP78 ERSR act	TDP-43 yeast inh	aSyn rescue	MBNL1 CUG block
COc1cc(=O)n2c(c1C(=O)NCc1ccco1)CCN(Cc1cccc(C)n1)CC2	-	-	0	-	-	-
Cc1c(C(=O)NCCN2CCOCC2)cnn1-c1nccc(-c2cc3ccccc3o2)n1	-	-	0	-	-	-
Cc1cc(C)cc(N(CC(=O)NC2CCC(C)CC2)S(=O)(=O)c2cccs2)c1 (configuration not stated)	0	-	-	-	-	-
O=C(OCC(=O)N1CCCC1=O)c1nc(Cl)c(Cl)c(Cl)c1Cl	0	0	0	25µM	0	0
CNC(=S)N1CCc2cc(OC)c(OC)cc2C1COc1ccc(F)cc1 (configuration not stated)	0	0	0	0	0	0
O=C(NCc1ccccc1Cl)C1CCCN(c2nc3ccccc3o2)C1 (configuration not stated)	0	-	-	-	-	-
CCOC(=O)CC[C@H]1CC[C@]2(CCCN(C(=O)c3ccco3)C2)O1	0	-	-	-	-	-
CC1=C(C(=O)Nc2cc(Cl)ccc2C)C2(CCCCC2)OC1=O	0	0	-	35µM	-	-
COc1ccccc1NC(=O)c1c(C)cc(C)nc1SCC(=O)Nc1ccc(C)cc1	?	0	0	17.8µM	-	-
O=C(OCn1ncc(Cl)c(Cl)c1=O)c1ccc(C(F)(F)F)cc1	0	0	0	4µM	0	0
O=C(NCc1ccccn1)c1cc(-c2ccccc2)nc2ccccc12	-	0	0	?	?	-
Cc1c(C(=O)N(C)Cc2cccc3ncccc23)cnn1-c1nccc(-c2ccccc2F)n1	-	-	0	-	-	-
O=C(c1ccccc1)N1CCN(C(=O)N2CCOCC2)CC1	0	0	0	0	0	0
O=C(CSc1nnnn1C1CCCCC1)Nc1nc2c(s1)CCCC2	0	0	0	13µM	?	0
Cc1ccc(OCC(=O)NNC(=S)NC(=O)C2CC2)c(C)c1	-	-	-	-	-	0
COc1ccccc1-c1nnc2sc(COc3ccc(F)cc3)nn12	?	0	0	11.2µM	0	0
Cc1ccc2c(c1)CN(CCNC(=O)c1ccc3nc(C)[nH]c3c1)CC(C)O2 (configuration not stated)	-	-	0	-	-	-
O=C(COc1ccccc1Br)NCc1ccco1	0	0	0	0	0	0
Cc1cccc(NC(=O)CSc2nnc(SCc3ccc(Cl)cc3)s2)c1	0	-	-	-	-	-
CCOC(=O)c1sc2cccc(F)c2c1S(=O)(=O)Nc1ccccc1F	0	0	0	17.8µM	-	-
O=C(CCn1ccc2ccccc21)NC1CCCc2ccccc21 (configuration not stated)	0	0[9.22 µM]	0	18µM	0	0
COc1ccc(OC)c(C(=O)N2CCOc3ccc(C(C)(O)CN(C)C)cc3C2)c1 (configuration not stated)	-	-	0	-	-	-
COc1cc(-c2cc(C)c3c(OC)ccc(OC)c3n2)cc2c1OCCN(Cc1cn(C)nc1C)C2	-	-	0	-	-	-
O=C(CCc1nc2ccccc2s1)NCc1ccccc1F	0	20µM	0	0	0	0
COc1ccc(-c2sc3ccc(N4CCOCC4)cc3c2C#CC2(O)CCCCC2)cc1	0	0	0	0	0	-
CN(Cc1ccccc1Cl)C(=O)CN1C(=O)C2(OCCCO2)c2ccccc21	0	-	-	-	-	-
CCOC(=O)C1(Cc2ccccc2)CCN(Cc2ccc(C(F)(F)F)cc2)CC1	0	-	-	-	-	-
COc1ccc(C(=O)/C=C/C(=O)N(CC(=O)NC2CCCCC2)Cc2cccs2)c(O)c1	?	0	0	20µM	0	0
